Sampled rows, rich in hits. Any-hit rate of the full collection: about 3.2%.
TbPYK inhibitor – T. brucei pyruvate kinase inhibition; Q57TT1; 0.12% of 410,000 active; TbPYK enzyme, Kinase-Glo Plus ATP luminescence, 45 min; AID 624173; Potency, µM (doses to about 76.8 µM), inactives show top-dose activity, negative = inhibition, most hits filed as inhibitors; note: nearly all actives have a fitted effect of over 50% in size
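Luminescence from Kinase-Glo Plus, added after a 45-minute room-temperature reaction, served as the end-point read-out. The enzyme and substrate were preincubated with compound before ADP (130 uM final) initiated turnover. Concentration-effect curves came from normalized qHTS data.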
LmPK inhibitor – LmPK (Leishmania mexicana) enzyme inhibition; purified LmPK, Kinase-Glo ATP luminescence, 1 h; 0.37% of 290,000 active; Potency, µM (highest dose often 57.5 µM), for the others: at the top dose activity change, negative = inhibition, hits mostly inhibitors; Q27686
Target sequence (Q27686 whole entry, looked up): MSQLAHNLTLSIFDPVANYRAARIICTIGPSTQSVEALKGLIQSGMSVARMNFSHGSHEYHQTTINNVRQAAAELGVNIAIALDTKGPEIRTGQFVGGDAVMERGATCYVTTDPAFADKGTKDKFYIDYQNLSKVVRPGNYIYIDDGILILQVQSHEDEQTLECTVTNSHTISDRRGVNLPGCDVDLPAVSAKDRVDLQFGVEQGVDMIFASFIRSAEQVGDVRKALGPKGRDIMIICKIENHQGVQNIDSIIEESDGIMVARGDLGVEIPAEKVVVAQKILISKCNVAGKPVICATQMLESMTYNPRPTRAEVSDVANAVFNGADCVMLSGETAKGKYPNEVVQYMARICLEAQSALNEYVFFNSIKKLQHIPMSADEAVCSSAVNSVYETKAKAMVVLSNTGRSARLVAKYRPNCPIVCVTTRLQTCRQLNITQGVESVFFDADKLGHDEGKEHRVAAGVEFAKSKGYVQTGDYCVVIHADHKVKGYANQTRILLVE
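ATP generated from ADP (0.1 mM) and PEP (0.5 mM) by 0.1 nM LmPK over 1 h at room temperature (pH 7.2 imidazole buffer) was detected by coupled luciferase luminescence. Values were normalized to uninhibited and no-enzyme wells.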
AMA1 RON2 block – disrupts binding of P. falciparum AMA1 to RON2; AlphaScreen AMA1-biotinylated RON2 peptide binding; Potency, µM (top dose mostly 58.2 µM), inactives show at the highest dose activity change, negative = inhibition, most hits filed as inhibitors; 0.2% of 360,000 active;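 note: 0% = vehicle wells and -100% = peptide control; nearly all actives have a fitted effect of over 45% in size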
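AMA1 (3D7) with his tag at 25 nM final met compounds first, then biotinylated RON2 peptide at 25 nM; detection used donor plus acceptor beads, 10 µg/mL apiece, read by AlphaScreen after 30 min at room temperature.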
RE007 growth inh – less growth of the S. pombe RE007 Vpr strain. 0.21% of 360,000 active. Potency, µM (top dose mostly 92.2 µM), for the others: at the highest dose activity change, negative = less growth, most hits filed as inhibitors. S. pombe RE007 Vpr strain, BacTiter-Glo ATP luminescence, 24 h. AID 651644; active = well fitted falling curve with a large enough effect; inconclusive = small, poorly fitted or top-dose-only effect; inactive = no such curve, though single readings can be large or run the other way; note: nearly all actives have a fitted effect of over 50% in size
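Fission yeast strain RE007, carrying one chromosomally integrated HIV-1 vpr copy, was seeded at OD 0.01 in PMG+AL medium with 23 nL pinned compound. After 24 h at 30 °C and 99% humidity, viability was read by BacTiter-Glo luminescence.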
Sm TGR block – inhibitors of Schistosoma mansoni thioredoxin glutathione reductase. Potency, µM (doses to about 114 µM), for the others: top-dose activity change, negative = inhibition, actives largely listed as inhibitors. purified TGR, DTNB reduction, TNB absorbance 405 nm. Q962Y6. 3% of 360,000 active; note: nearly all actives have a fitted effect of over 60% in size
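Kinetic colorimetric format: TGR-catalysed, NADPH-driven DTNB reduction monitored via TNB absorbance. Enzyme dispensed at 20 nM; compound exposure 15 min at room temperature before reaction start.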
Starred values were filed as active, the others as inactive; u = inconclusive; x = not tested or not shown; [ ] = dose if it differs, or a comment. Unless noted, calls come from the whole dose curve; as a rule, active = well fitted curve in the direction sought with a large enough effect; inconclusive = small, poorly fitted or top-dose-only effect, or another doubt; inactive = no such curve, though single readings can be large; an effect the other way counts as inactive or inconclusive. Unless noted, % is set by controls: 0 for no effect and ±100 for the full control effect; potency is the fitted concentration of half-maximal effect.

SMILES	TbPYK inhibitor	LmPK inhibitor	AMA1 RON2 block	RE007 growth inh	Sm TGR block
Cc1ccc(CN2CCC(Oc3cccc(C(=O)NCc4cccnc4)c3)CC2)o1	2%	8%	-8%	-3%	32µM*
CCN(Cc1ccccc1)C(=O)c1cc(-c2ccccc2)n[nH]1	-5%	x	x	x	-5%
COc1ccc(CCN2C(=O)C=CC2=O)cc1OC	u	x	16%	5.6µM*	x
COc1ccc(OC)c(NC(=O)C2CCCN(S(=O)(=O)c3ccc4[nH]c(=O)ccc4c3)C2)c1 (centres undefined)	0%	x	x	x	0%
COc1ccccc1CNC(=O)c1ccc(CS(=O)(=O)c2c(Cl)cccc2Cl)o1	0%	x	x	x	-7%
CN1C(=O)c2oc3ccccc3c(=O)c2C1c1ccncc1 (centres undefined)	-24%	-6%	-11%	-20%	45µM*
O=C(O)c1ccc2nc3c(nc2c1)-c1ccccc1C3=O	32µM*	u	4%	-15%	10%
Cc1ccc(CNC(=O)c2ccc(CSCc3ccc(C)cc3)o2)cc1	1%	x	x	x	u
COc1ccc(NC(=O)Cc2ccccc2)cn1	-2%	-1%	3%	28%	-2%
COc1cc(/C=C2/C(=O)N(c3ccc(Br)cc3)N=C2C)cc(OC)c1OC	-12%	3%	-3%	27%	14%
CCOc1ccccc1NC1=C(Cl)C(=O)N(c2ccc(OC)cc2)C1=O	3%	1%	-15%	14%	-27%
Clc1ccccc1/C=C/c1nc(-c2ccccn2)no1	-14%	4µM*	2%	u	18%
Cc1c(O)ccc(C(=O)CN2CCN(c3ccccc3)CC2)c1O	1%	8%	0%	15%	22µM*
CCOC(=O)N1CCC(NC(=O)CS(=O)Cc2nc(-c3ccc(C)cc3)oc2C)CC1 (centres undefined)	1%	2%	-6%	-5%	45µM*
O=S(=O)(Nc1cccnc1)c1cccc(C(F)(F)F)c1	2%	0%	-10%	-2%	-4%
COc1ccc(-c2noc(CN(C)CCC3CCCCO3)n2)cc1 (centres undefined)	1%	-1%	-26%	u	-6%
Cc1ccc(-c2cc(C(=O)N3CCN(c4ncccn4)CC3)c3cc(Br)ccc3n2)o1	u	-3%	-10%	-20%	7.1µM*
COc1ccc(-c2nc(C)c(CCNC(=O)c3ccccc3Br)s2)cc1OC	6%	x	x	x	0%
O=C(CSc1nc2ncc(Br)cc2[nH]1)c1cccc([N+](=O)[O-])c1	9%	1%	9%	12%	-4%
CC(=O)Oc1ccc(C(=O)O)cc1OC(C)=O	-12%	1%	11%	-6%	3%
CCc1nnc(NS(=O)(=O)c2ccc(NC(=S)NC(=O)c3ccc(OC)cc3)cc2)s1	-5%	-2%	12%	-5%	40µM*
O=C1C=CC(=O)N1CCNc1ncc(C(F)(F)F)cc1Cl	u	2%	-4%	2.5µM*	0.4µM*
COc1ccccc1CNC(=O)CCCn1c(=O)c2ccccc2n(Cc2ccccc2C#N)c1=O	7%	x	x	x	4%
CC(C)(C)C(=O)NCC12C=CC(O1)C1C(=O)N(c3ccccc3)C(=O)C12 (centres undefined)	u	11%	-2%	8.9µM*	1.6µM*
O=C(c1ccccc1)n1ccn(-c2ccccc2)c1=S	5%	-2%	-8%	-3%	-6%
CC1OC(CC(=O)O)CC2=C1C(=O)c1c(O)cccc1C2=O (centres undefined)	u	x	-17%	1.6µM*	x
CCCCC(O)(CCCC)C(=O)NN(C(=O)OCC)c1ccccc1	3%	5%	-7%	4%	-1%
CCOC(=O)C=C(C(=O)OCC)C(=O)OCC	u	-4%	7%	11%	1.6µM*
